This is an account of results in PubChem BioAssay (EPA / NIEHS).

Records with an inconclusive call do not appear. Calls of active or inactive are those of the source. The calls were made as follows, unless noted: active = hit-call score of the fitted dose curve at least 0.9, where 1 is the maximum; inactive = score below 0.9.

The nature of experiment [1]: UKN5_HCS_SBAD2_cell_viability: Viability Assessment in the University of Konstanz (UKN) Leist Lab Neurite Outgrowth Assay in human iPSC-derived immature Dorsal Root Ganglia Neurons (UKN5) (AID 2284056). Put shortly: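 iPSC-derived immature peripheral neurons (SBAD2) seeded on Matrigel with CHIR99021, SU5402 and DAPT, dosed 1 h later for 24 h. Viability from Hoechst H-33342 and calcein-AM live staining, high-content imaging; bidirectional fit versus DMSO.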

The nature of experiment [2]: CCTE_Shafer_MEA_acute_AB: CCTE's Alamar Blue Assay for Cytotoxicity in the Neural Acute Assay, Shafer Lab (AID 2284069; active = hit-call score of the fitted dose curve at least 0.9, where 1 is the maximum;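 also: active compounds lower the viability signal compared with DMSO wells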). Put shortly: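 Cytotoxicity endpoint for acute MEA exposures of primary rat cortical neurons on day 13 or 15. Resazurin reduction is read fluorescently at 544/590 nm, with DMSO as the negative-control baseline.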
For orientation: The colour change of resazurin is a common sign of viable cells or microbes.

Experiment [3] can be described thus: UKN5_HCS_SBAD2_neurite_outgrowth: University of Konstanz (UKN) Leist Lab Neurite Outgrowth Assay in human iPSC-derived immature Dorsal Root Ganglia Neurons (UKN5) (AID 2284070). Conditions: actives raise or lower the signal. Put shortly: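 SBAD2 neurons, 24 h compound treatment, calcein-AM neurite area via HCS imaging; DMSO baseline, gain or loss of signal.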

Experiment [4] is described as follows: UKN2_HCS_IMR90_neural_migration: University of Konstanz (UKN) Leist Lab Neural Crest Cell Migration Assay in human induced IMR90 Pluripotent Stem Cells (UKN2) (AID 2284204). Conditions: actives raise or lower the signal. Put shortly: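 iPSC-derived IMR90 neural crest cells seeded around stoppers on PLO/laminin/fibronectin; migration started in N2-S medium with EGF/FGF, compounds added after 24 h for 24 h. Migration into cell-free area imaged after calcein-AM/Hoechst staining; bidirectional fit versus DMSO.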

A short description of experiment [5]: UKN4_HCS_LUHMES_neurite_outgrowth: University of Konstanz (UKN) Leist Lab Neurite Outgrowth Assay in human LUHMES cells (UKN4) (AID 2284206). Conditions: actives raise or lower the signal. Put shortly:
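2-day-differentiated LUHMES, 24 h cpd exposure, live calcein-AM + H-33342 stain, HCS fluorescence imaging of neurite area; DMSO = baseline, bidirectional fit.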

A word on the AC50: it is the concentration giving half of the maximal activity seen. Consider `Oc1c(Cl)cc(Cl)c(Cl)c1Cc1c(O)c(Cl)cc(Cl)c1Cl`, for which the AC50 is 73.5 µM (active) in experiment [1], 78 µM (active) in experiment [3], 0.885 µM (active) in experiment [4] and 7.47 µM (active) in experiment [5]. The result in experiment [2] was inactive.
Turning to `COCCOCCOCCO`, in experiment [4], the molecule was called inactive.
